Results taken from PubChem BioAssay (NCI).
Compounds without any hit were thinned out: in the full panel of roughly 83,000, 20% have a hit.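 Single-concentration screen, 48 h exposure, 96-well plates. Endpoint: percent growth. Below 10 = active.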 The source made the active and inactive calls.

How the values were obtained:
Test in all cases: NCI-60 one-dose screen, 48 h (100 = growth as untreated, 0 = no growth, -100 = all killed)
Conditions in all cases: 10 µM unless noted
[1] = system: HCT-15 colon
[2] = system: HT29 colon
[3] = system: SNB-75 CNS
[4] = system: SNB-19 CNS
[5] = system: U251 CNS
[6] = system: PC-3 prostate
[7] = system: SK-MEL-5 melanoma
[8] = system: UACC-62 melanoma
[9] = system: LOX IMVI melanoma
[10] = system: SK-MEL-28 melanoma

Measured: growth

CCn1c(=S)[nH]c2c(=O)n(C)c(=O)n(C)c21
inactive: [1] 101% | [2] 112% | [3] 96.2% | [4] 100% | [5] 95.9% | [6] 100% | [7] 106% | [8] 116% | [9] 98.8% | [10] 109%

O=C(Nc1ncc(Cc2ccc(Cl)c(C(F)(F)F)c2)s1)c1ccc2nnsc2c1
active: [8] 6.95%
inactive: [1] 40.4% | [2] 57.7% | [3] 90.8% | [4] 46.2% | [5] 42.7% | [6] 38.3% | [7] 38.3% | [9] 29.3% | [10] 54.7%

OCCNCCCOc1ccc2ncnc(Nc3ccc(Oc4cccc(C(F)(F)F)c4)c(Cl)c3)c2c1
active: [1] -23.8% | [2] -13.3% | [5] 3.99% | [9] -98.9%
inactive: [3] 62.4% | [4] 44.9% | [6] 30.5% | [7] 48.9% | [8] 88.3% | [10] 73.1%

COc1cccc(NC(=O)Cn2cc(CN3CCN(c4ccnc5cc(Cl)ccc45)CC3)nn2)c1
inactive: [1] 89.8% | [2] 98% | [3] 75.5% | [4] 88.7% | [5] 96.3% | [6] 67.4% | [7] 59.3% | [8] 75.8% | [9] 86.8% | [10] 102%

CCOC(=O)c1c2c(n3ccc(C)cc13)C(=O)c1ccccc1C2=O
inactive: [1] 85.2% | [2] 87.8% | [3] 100% | [4] 98.4% | [5] 92.8% | [6] 78% | [7] 82.1% | [8] 92.6% | [9] 94% | [10] 111%

CCCCN1C(=O)/C(=c2\sc3n(c2=O)C2C(NN=3)N(CC)C(=O)N2CC)c2ccccc21 (stereo not given)
inactive: [4] 25% | [6] 20.7% | [7] 29.2% | [8] 18.9% | [9] 20.1% | [10] 48.1%
active: [1] 8.29% | [2] 0.704% | [3] -17.6% | [5] 5.8%

C=CCc1c(O)c(C(=O)/C=C/c2ccc(Cl)cc2)c(OC)c2ccoc12
inactive: [1] 41.3% | [2] 36.6% | [3] 80.1% | [4] 63.2% | [5] 37.7% | [6] 30.9% | [7] 52.6% | [8] 48.1% | [9] 34.8% | [10] 63.5%

O=C(/C=C/c1ccccc1)c1cccc(OCCCOc2cccc(C(=O)/C=C/c3ccccc3)c2)c1
inactive: [1] 57.4% | [2] 52.4% | [3] 93.9% | [4] 85.7% | [5] 64.3% | [6] 82.8% | [7] 100% | [8] 87.3% | [9] 58.1% | [10] 102%

CS(=O)(=O)C1=CN(CCO)C(=O)N2CCCN=C12
inactive: [1] 107% | [2] 107% | [3] 94.5% | [4] 99.2% | [5] 103% | [6] 98.8% | [7] 97.7% | [8] 102% | [9] 101% | [10] 104%

Fc1ccc(Nc2nc3nonc3nc2Nc2ccc(I)cc2)cc1
active: [1] 6.8% | [2] 3% | [3] -5.57% | [5] -45% | [6] 4.86% | [7] -72.7% | [8] -21.4% | [9] -26.9%
inactive: [4] 18.6% | [10] 17.1%

CNC(=O)c1cc(Oc2ccc3nc(NC(C)=O)sc3c2)ccn1
inactive: [1] 106% | [2] 110% | [3] 84.4% | [4] 106% | [5] 98.4% | [6] 96.3% | [7] 101% | [8] 98.8% | [9] 93.2% | [10] 105%

O=S(=O)(NCCNc1nccc(-c2c(-c3cccc(F)c3)nc3occn23)n1)c1ccc(Br)cc1
inactive: [1] 77.9% | [2] 52.3% | [3] 78.4% | [4] 93.3% | [5] 85.5% | [6] 73.8% | [7] 76.3% | [8] 77.5% | [9] 75.9% | [10] 91.9%

COc1ccc2c3c([nH]c2c1)C(=O)c1nc(C)ccc1C3=O
inactive: [1] 22.3% | [2] 74.9% | [4] 46.1% | [5] 45.6% | [6] 45.7% | [9] 19.1% | [10] 83.7%
active: [3] -4.19% | [7] -95.1% | [8] -29.3%

CN1CCN(C(=O)OCc2ccc3c(Cl)cc(Cl)c(O)c3n2)CC1
inactive: [1] 22.8% | [2] 103% | [3] 70.7% | [4] 53.3% | [5] 36.6% | [6] 44.1% | [7] 49.6% | [8] 60% | [9] 49.3% | [10] 67.1%

O=C(CCCCC1CCSS1)Nc1ncnc2n[nH]c(-c3ccc(Oc4ccccc4)cc3)c12 (stereo not given)
inactive: [1] 95.8% | [2] 88.3% | [3] 135% | [4] 114% | [5] 106% | [6] 90.2% | [7] 87.9% | [8] 70.4% | [10] 47%
active: [9] 5.87%

C#COc1cccc(Nc2ncnc3ncc(NC(=O)CCl)cc23)c1
inactive: [3] 49.5% [6.25 µM] | [4] 20% [6.25 µM] | [6] 20.6% [6.25 µM] | [7] 47.1% [6.25 µM] | [8] 27.2% [6.25 µM] | [10] 55.4% [6.25 µM]
active: [1] -30.3% [6.25 µM] | [2] -65.2% [6.25 µM] | [5] -73.3% [6.25 µM] | [9] -94.2% [6.25 µM]

CCOC(=O)c1c(NC(=O)c2ccc(C(C)C)cc2)sc2c(CN(C)C)c(O)ccc12
active: [1] -49.2% | [5] 6.18% | [9] -83.3% | [10] -14.9%
inactive: [2] 27% | [3] 98.5% | [4] 57.8% | [6] 96.1% | [7] 80.7% | [8] 53.8%

Cc1ccc(-c2nc3nc(-c4ccccc4)nc(N4CCNCC4)c3o2)cc1
active: [1] -77% | [2] -74.4% | [3] -90.7% | [4] -80.6% | [5] -90.2% | [6] -81.6% | [7] -95.8% | [8] -87.8% | [9] -78.6% | [10] -90.1%

CCN1CCN(Cc2cn(CC(=O)Nc3ccc4c(ccn4Cc4ccccc4)c3)nn2)CC1
inactive: [1] 109% | [2] 102% | [3] 86.8% | [4] 98.4% | [5] 96.6% | [6] 96.4% | [7] 99.9% | [8] 95% | [9] 103% | [10] 105%

Cn1cc(-c2csc(-c3c[nH]c4ccc(Br)cc34)n2)c2cnccc21
active: [1] -78.9% | [2] -70% | [3] -95.8% | [4] -85.5% | [5] -85.8% | [6] -79.5% | [7] -67.7% | [8] -90.6% | [9] -92.7% | [10] -93.6%

O=[N+]([O-])c1ccc(S(=O)(=O)N2CCN(C3=NS(=O)(=O)c4ccccc4N3c3ccccc3)CC2)cc1
inactive: [1] 109% | [2] 110% | [3] 90.2% | [4] 101% | [5] 101% | [6] 87.4% | [7] 90.7% | [8] 98.2% | [9] 97.2% | [10] 135%

N#CC1C=CN(CC(N)=O)c2ccc3cccnc3c21 (stereo not given)
inactive: [1] 96.2% | [2] 88.3% | [3] 87.2% | [4] 96.1% | [5] 91.7% | [6] 84.2% | [7] 96.5% | [8] 96.9% | [9] 97.5% | [10] 104%

CCN(c1ccc(Cl)cc1)c1nc(-c2ccc([N+](=O)[O-])cc2)cs1
inactive: [1] 98.1% | [2] 91% | [3] 96.8% | [4] 95.4% | [5] 102% | [6] 92.6% | [7] 99.7% | [8] 79.8% | [9] 93% | [10] 105%

COc1cc(CNC(=O)/C=C/C=C/c2ccc3c(c2)OCO3)ccc1OCc1cn(-c2ccc(C)c(C)c2)nn1
inactive: [1] 81.3% | [2] 91.6% | [3] 88.4% | [4] 79.5% | [5] 86.3% | [6] 75.1% | [7] 81.7% | [8] 56.9% | [9] 88.1% | [10] 54.1%

Oc1c(Cl)cc(Cl)c2ccc(Cn3cc(-c4ccc(C(F)(F)F)cc4)nn3)nc12
active: [9] 9.23%
inactive: [1] 31.3% | [2] 74.2% | [3] 74.1% | [4] 93.3% | [5] 99.8% | [6] 74.6% | [7] 98.8% | [8] 73.9% | [10] 51.2%

O=C1/C(=C/c2ccc(Cl)c(Cl)c2)CN(C(=O)C(Cl)Cl)C/C1=C\c1ccc(Cl)c(Cl)c1
active: [1] -62.1% | [2] -4.7% | [3] -70.7% | [4] -93.7% | [5] -92.4% | [6] -45.6% | [7] -79.4% | [8] -46.9% | [9] -91.7% | [10] -64.4%

COc1ccc(C2=Nc3c/c(=C\c4c(O)[nH]c5ccc(Cl)cc45)ccc3=N2)cc1
inactive: [1] 22.5% | [3] 36.2% | [4] 65% | [5] 42% | [6] 37% | [7] 34.7% | [8] 48.1% | [10] 35.6%
active: [2] -13.9% | [9] 9.27%
